Results from PubChem BioAssay (NCATS).
Active and inactive are the calls of the source. Calls come from the whole dose curve; as a rule, active = well fitted activation curve with a large enough effect; inconclusive = small, poorly fitted or top-dose-only effect; inactive = flat fitted curve, though single readings scatter.

Test: Cellular Toxicity (caspase-3) N2a (AID 665);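 note: compound exposure lasted 16 h at 37 °C before readout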
Details: N2a cells, luminescence, normalized: DMSO 0%, 10 µM staurosporine 100%; series mostly up to 92.2 µM
Description: NIH Chemical Genomics Center [NCGC]
NIH Molecular Libraries Screening Centers Network [MLSCN]
National Institutes of Environmental Health Sciences [NIEHS]
National Toxicology Program [NTP]
We have developed a 1536-well cell-based assay for quantitative high throughput screening (qHTS) against a number of cell lines to determine in vitro caspase 3/7 activity of small molecules. This particular assay uses the N2a cell line which is derived from mouse neuroblastoma.
NCGC Assay Protocol Summary:
The Caspase-Glo 3/7 assay (Promega) is a homogeneous method to measure caspase-3 and caspase-7 activities in cultured cells. The quantitation of caspase 3/7 activity is based on the cleavage of a peptide-aminoluciferin substrate. After caspase cleaves the substrate the free aminoluciferin is liberated and serves as the substrate of luciferase, which generates the light. The luminescent signal is proportional to the amount of caspase 3/7 activity present.
Using the Caspase-Glo 3/7 assay, the amount of caspase 3/7 activity was measured in the N2a cells with complete culture medium following compound treatment for 16 hours. The assay was performed in opaque white 1536-well plates. In the screen, staurosporine and doxorubicin were used as positive controls. Library compounds were measured for their ability to cause the activation of caspase 3/7 in the cell line, as reflected by an increase in luminescence signal, in a concentration-dependent manner. Data were normalized to the controls for basal activity (DMSO only) and 100% stimulation (10 uM staurosporine). AC50 values were determined from concentration-response data modeled with the standard Hill equation.
qHTS protocol for caspase 3/7 assay in mouse N2a cell line
[Step] [Parameter] [Value] [Description]
1. Reagent; 5 uL; 1500 mouse N2a cells/well
2. Time; 5 hr; 37 °C incubation
4. Controls; 23 nL; doxorubicin 7 pM to 100 uM & staurosporine 1.4 pM to 20 uM
5. Time; 16 hr; 37 °C incubation
6. Reagent; 5 uL; Caspase-Glo 3/7 reagent
7. Time; 1 hr; Room Temperature
8. Detection; Luminescence; Viewlux plate reader
Keywords: caspase 3/7, apoptosis, mouse N2a cell line, luminescence, NTPHTS, NTPHTS_NCGC, NIEHS, EPA, DSSTox, MLSMR, MLSCN, NIH Roadmap, qHTS, NCGC
For `CC(=O)OCC(COC(C)=O)OC(C)=O`, the outcome was “inactive”.
In the case of `C=CCNC(N)=S`, the outcome is reported as “inactive”.
For `CC1CC(OC(=O)c2ccccc2O)CC(C)(C)C1` (configuration not stated), the outcome was “inactive”.
In the case of `CC(=O)Nc1ccc(C(=O)O)cc1`, the outcome is reported as “inactive”.
With `CCCCOC(=O)c1ccc(N)cc1` the outcome was “inactive”.
In the case of `O=C(O)CCCCC1CCSS1` (configuration not stated), the outcome is reported as “inactive”.
With `CC(=O)Nc1ccccc1` the outcome was “inactive”.
In the case of `CCCCCCCC(=O)OCC(COC(=O)CCCCCCC)OC(=O)CCCCCCC`, the outcome is reported as “inactive”.
For `CC(=O)NS(=O)(=O)c1ccc(N)cc1`, the outcome was “inactive”.
For `Cc1cc(C)nc(NS(=O)(=O)c2ccc(N)cc2)n1`, the outcome was “inactive”.
In the case of `FC(F)(F)C(Cl)Br` (configuration not stated), the outcome is reported as “inactive”.
For `CC(=O)Nc1cccc(O)c1`, the outcome was “inactive”.
In the case of `O=C1C(c2[nH]c3ccccc3c2O)=Nc2ccccc21`, the outcome is reported as “inactive”.
In the case of `CCN(CC)C(=O)c1cccc(C)c1`, the outcome is reported as “inactive”.
For `CCCC(O)C(CC)CO` (configuration not stated), the outcome was “inactive”.
For `Cc1cc(=O)[nH]c(=S)[nH]1`, the outcome was “inactive”.
In the case of `CCCCCC(N)=O`, the outcome is reported as “inactive”.
With `O=C1c2cccc(O)c2C(=O)c2c(O)cccc21` the outcome was “inactive”.
In the case of `Nc1ccc(S(=O)(=O)c2ccc(N)cc2)cc1`, the outcome is reported as “inactive”.
With `Cc1c(N(C)C)c(=O)n(-c2ccccc2)n1C` the outcome was “inactive”.
In the case of `COc1ccc(O)cc1`, the outcome is reported as “inactive”.
In the case of `O=C(c1ccccc1)C(O)c1ccccc1` (configuration not stated), the outcome is reported as “inactive”.
